Screens as filed in PubChem.
SARS PLP yeast = qHTS of Yeast-based Assay for SARS-CoV PLP; Potency, µM (titrated, usually from 32.9 µM), for the others: top-dose activity, positive = growth rescue, hits mostly activators; S. cerevisiae expressing SARS-CoV PLpro, growth rescue; hit rate 0.19% among 330,000; calls by dose curve; further: potency means the concentration at half of the fitted maximal effect; 0% is about no effect; nearly all actives have a fitted effect of over 55% in size
Pf growth 48h = Primary qHTS for delayed death inhibitors of the malarial parasite plastid, 48 hour incubation. hit rate 5.9% among 310,000. Potency, µM (doses to about 28.7 µM), for the others: at the top dose activity change, negative = inhibition, actives largely listed as inhibitors. P. falciparum luciferase growth in erythrocytes, 48 h; further: potency means the concentration at half of the fitted maximal effect; on the % scale 0 is the no-effect control and ±100 the full control effect
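First compound was added to culture medium, then infected red cells at 0.1% parasitemia and 2% hematocrit (final). After incubation at 37 C under 5% CO2, luciferase detection reagent was dispensed and light output recorded.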
HCV inh = qHTS Assay for Inhibitors of Hepatitis C Virus (HCV). Huh7.5.1 HCVcc-Cre infection, luciferase reporter, 44 h. Potency, µM (titrated, usually from 41.8 µM), without a hit: top-dose activity change, negative = inhibition, most hits filed as inhibitors. hit rate 3.4% among 340,000; further: potency means the concentration at half of the fitted maximal effect; on the % scale 0 is the no-effect control and ±100 the full control effect
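After 44 h co-culture of compound, cells and HCVcc-Cre (~0.5 moi), substrate is added for 15 min at room temperature and luciferase measured over 15 sec. Cells were seeded at 1,000/well and pre-cultured 4 h.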
Sm TGR inh = qHTS Assay for the Inhibitors of Schistosoma Mansoni Peroxiredoxins; purified TGR, DTNB reduction, TNB absorbance 405 nm; AID 485364, 2010; hit rate 3% among 360,000; Schistosoma mansoni thioredoxin glutathione reductase (TGR), Q962Y6; Potency, µM (titrated, usually from 114 µM), for the others: at the highest dose activity change, negative = inhibition, most hits filed as inhibitors; further: potency means the concentration at half of the fitted maximal effect; on the % scale 0 is the no-effect control and ±100 the full control effect; nearly all actives have a fitted effect of over 60% in size
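First, TGR (20 nM dispensed) and NADPH were mixed with compound. Second, a 15 min room-temperature incubation followed. Third, further NADPH and then DTNB were added to start the reaction. Finally, TNB absorbance was monitored kinetically.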
HCMV inh = qHTS Assay for inhibitors of the human cytomegalovirus (HCMV). activity change, negative = inhibition, % at 57.5 µM. hit rate 4.5% among 410,000. HFF cells, HCMV-luciferase reporter, 72 h; stronger effect = lower value. AID 1259415, 2018; in the data active means activity change below about -60%; inconclusive means no clear call, values can overlap the other calls; inactive means above about -39%; further: on the % scale 0 is the no-effect control and ±100 the full control effect
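Luciferase read-out from HCMV-luciferase-infected HFFs (MOI 1 PFU/cell) 72 h post infection at 37C; compounds added after 16 h cell attachment; activity normalized between buffer-only basal and Salinomycin (10uM) inhibitor controls.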
Pf growth 96h = Primary qHTS for delayed death inhibitors of the malarial parasite plastid, 96 hour incubation | P. falciparum luciferase reporter growth, 96 h | Potency, µM (highest dose often 28.7 µM), for inactives: top-dose activity change, negative = inhibition, actives largely listed as inhibitors | hit rate 6.9% among 320,000 | AID 504834, 2011; further: potency means the concentration at half of the fitted maximal effect; on the % scale 0 is the no-effect control and ±100 the full control effect
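Two-generation exposure (96 h) targets delayed-death phenotype. Reporter parasites carrying integrated firefly luciferase, in red cells at 2% hematocrit and 0.05% parasitemia final, kept at 37 C, 5% CO2; luminescence loss indicates inhibition.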
Numbers without * were called inactive; i = inactive; ? = inconclusive; · = not tested or not shown; [ ] = remark or other dose. An excerpt weighted towards active compounds, which were near 15% of everything screened. Unless noted, the call rests on the fitted dose curve; in most records, active means well fitted curve in the direction sought with a large enough effect; inconclusive means small, poorly fitted or top-dose-only effect, or another doubt; inactive means no such curve, though single readings can be large; an effect the other way counts as inactive or inconclusive.

SMILES	SARS PLP yeast	Pf growth 48h	HCV inh	Sm TGR inh	HCMV inh	Pf growth 96h
COC(=O)CSc1nc(SC)nc2c1sc1nc(-c3ccco3)c3c(c12)CC(C)(C)OC3	·	·	-25%	·	-26	·
COc1cc(Cl)c(C)cc1NC(=O)c1cc2c(Cl)nc3ccc(C)cc3c2s1	·	·	·	-10%	-1	·
CC(C)(C)OC(=O)NCCCC[C@H](NC(=O)c1[nH]cnc1C(=O)N[C@@H](Cc1ccccc1)C(=O)OC(C)(C)C)C(=O)OC(C)(C)C	0%	2.9µM*	-13%[8.37 µM]	14%	?	3.7µM*
CCn1c(=O)n(CC)c2cc(N3CCCC3)c(NC(=O)c3ccccc3OC)cc21	-25%	?	?	-2%	?	-2%
Cc1cc(C)c(C(=O)CSc2nnc(C)s2)c(C)c1	-1%	-13%	-9%	·	-61*	13%
COc1ccc(N2CCN(C(=O)CCS(=O)(=O)c3ccc4c(c3)NC(=O)C(C)S4)CC2)cc1 (configuration not stated)	-2%	?	?	-16%	?	9.3µM*
Brc1ccc(-c2nc3c4ccccc4ccn3c2Cc2ccccc2)cc1	·	·	·	·	32	·
Cc1oc(-c2ccc(Cl)cc2)nc1CN1CCCC(C(=O)NCCCN2CCCC2=O)C1 (configuration not stated)	3%	·	?	4%	-27	?
COc1ccc2nc(C)cc(Nc3ccccc3OC)c2c1	·	·	·	·	-25	·
O=c1c2c(nc3cc(-c4ccc(Cl)cc4)[nH]n13)CCS2	-10%	76%	1%	-1%	25	-77%
CCCCOCC1CN(CCCC)S(=O)(=O)c2c(cccc2Sc2ccc(OC)c(OC)c2)O1 (configuration not stated)	·	·	·	·	16	·
COc1ccc(NC(=O)Cn2ncc3c([nH]c4ccccc43)c2=O)cc1Cl	·	·	·	4%	-13	·
O=C(CC[C@H]1O[C@@H](n2cnc3c(NC(=O)c4ccccc4)ncnc32)[C@H](O)[C@@H]1O)NCc1ccc2c(c1)OCO2	·	·	·	·	-20	·
CC(C)Oc1ccccc1/C=N/Nc1ccccc1[N+](=O)[O-]	-11%	?	?	4%	9	8.3µM*
CC(C)NC[C@@H](O)COc1cccc2ccccc12	·	9.3µM*	-14%	-8%	?	?
COc1ccc(C(C(=O)NC2CCCCC2)N(Cc2cccnc2)C(=O)c2snc(C(N)=O)c2N)cc1 (configuration not stated)	-2%	?	-7%	9%	7	59%
COc1ccc2oc(C(=O)NCCC(C)C)c(C)c2c1	-5%	i	-8%	2%	81	178%
COc1ccc(-c2nc3cc(C)ccn3c2NCc2ccc3c(c2)OCO3)cc1	-2%	?	9%	-30%	-26	20%
CC(=O)N=c1sc2cc(C)ccc2n1C	-2%	82%	10%	-1%	?	9.3µM*
Cc1cccc(NC(=O)/C(C#N)=C\c2cc(C)n(-c3ccc(C(=O)O)cc3)c2C)c1	0%	-26%	-17%	·	-61*	?
CCSC1=C(C#N)C2(CCCC2)C(C#N)=C(N)N1	7%	9.3µM*	?	?	-22	-4%
CCOC(=O)c1cccc(C2=CC(=O)C[C@H](c3ccc(OC)c(OC)c3)C2)c1	-5%	10µM*	13µM*	-11%	16	?
O=C(Nc1ccccc1C(=O)N/N=C/c1ccncc1)c1ccccc1	-17%	423%	-5%	2%	14	?
CC1CN(CC(=O)Nc2cc(S(=O)(=O)N3CCCC3)ccc2Cl)CC(C)O1 (configuration not stated)	2%	-28%	-29%	-4%	-30	?
CC(C)(C)n1nnnc1C(c1cccs1)N(Cc1cccnc1)Cc1ccco1 (configuration not stated)	1%	10µM*	-18%	-23%	-11	7.4µM*
SMILES	SARS PLP yeast	Pf growth 48h	HCV inh	Sm TGR inh	HCMV inh	Pf growth 96h
O=C(Nc1ccc(Cl)c(Cl)c1)c1ccc(Cl)c(Cl)c1	2%	77%	-18%	16%	1	92%
O=C(NCc1ccc2c(c1)OCO2)Nc1ccc(Cl)cc1	1%	13%	-7%	21%	-1	?
COc1ccc(OC)c(/C=N/NC(=O)CCc2ccc(O)c(O)c2)c1	-3%	27%	-17%	20µM*	-39	?
COc1ccc(CCC2(C)NC(=O)N(C(C)C(=O)N3c4ccccc4CC3C)C2=O)cc1 (configuration not stated)	-17%	13µM*	8%	-3%	40	?
OC1(c2cccc(C(F)(F)F)c2)CCN(c2ccc(-c3ccccc3)nn2)CC1	-4%	118%	?	-2%	17	3.7µM*
OCCNc1c2c(nc3ccccc13)CCCC2	8%	54%	-3%	-27%	13	-6%
CCC(C)c1ccccc1NC(=O)CN1CCN(C/C=C/c2ccccc2)CC1 (configuration not stated)	-2%	?	-12%	-3%	20	13µM*
Cc1ccc(-c2oc3ccccc3c(=O)c2O)cc1	-14%	3.7µM*	6%	-6%	?	35%
CCc1nc(-c2cc3ccc(C)cc3[nH]c2=O)no1	-5%	63%	19%	-18%	-71*	?
O=C1CC(c2ccccc2)CC(O)=C1C=NCc1ccncc1 (configuration not stated)	0%	9%	17%	-1%	-7	12µM*
CC(NC(=O)NC(N)=O)(C(F)(F)F)C(F)(F)F	-2%	23%	11%	6%	-29	7.4µM*
C=CCOC(=O)C(C#N)c1nc2ccccc2nc1N1CCN(c2ccccc2OC)CC1 (configuration not stated)	2%	5.9µM*	-22%	-2%	11	8.3µM*
COc1ccc2cc3[n+](cc2c1OC)CCc1cc2c(cc1-3)OCO2	-4%	0.23µM*	?	-6%	-96*	0.15µM*
CCOc1ccc(/C=N/NC(=O)c2nnn(-c3nonc3N)c2CN(C)C2CCCCC2)cc1	-3%	?	10%	-10%	?	17%
